Among the data in PubChem BioAssay are composite z-score and z-score values, retold here.

The test system of test [1] is PRMT1 (protein arginine N-methyltransferase 1). As to the kind of experiment: PRMT1 binders on small-molecule microarrays, primary screen, biochemical, small-molecule microarray, 635 nm fluorescence (AID 1088).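 Note: binding of Prmt1 protein to compounds spotted on small-molecule microarray slides.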 The settings on record: small-molecule microarray binding, higher = more signal.
Test [2] in a line: yeast growth modulation, basal conditions, primary screen, YJM789 clinical isolate, OD600, 24 h (AID 1089).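 Note: growth of clinical yeast isolate S. cerevisiae YJM 789 seeded 1000 cells per well; test concentration not given here.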 As to conditions: S. cerevisiae YJM789 growth, higher = more signal, called active from +8 up or from −8 down.
Test [3] can be described thus: fission yeast growth modulation, primary screen, strain 972, OD600, 24 h, no modulator (AID 1090).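 Note: basal condition with compound alone and no growth modifier present; test concentration not given here.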 As to conditions: S. pombe 972 growth, higher = more signal, called active from +8 up or from −8 down.
A short description of test [4]: S. cerevisiae growth modulation with rapamycin, primary screen, strain BY4716, OD600, 96 h (AID 1091). Note: test concentration not given here. As to conditions: higher = more signal, called active from +8 up or from −8 down.
Test [5] addresses Torsin-1A-interacting protein 2 (Homo sapiens) (UniProt Q8NFQ8). In words: LULL1 binders on small-molecule microarray, primary screen, cell lysate, human LULL1 lysate, 635/667 nm fluorescence (AID 1092).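 Note: probe is lysate of COS7 cells overexpressing human LULL1; score merges per-feature 667 nm fluorescence with signal-to-noise.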 As to conditions: hLULL1 lysate binding, 635 nm fluorescence, higher = more signal.
Test [6] can be described thus: E. coli growth modulation, two-sided OD650, primary screen, E. coli filamentation project, strain DRC41, 24 h (AID 1093).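 Note: MC1000 strain lacking acrAB efflux and sulA so SOS filamentation is blocked; test concentration not given here.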 As to conditions: OD650, 24 h, higher = more signal, called active from +8 up or from −8 down.
The nature of test [7]: small-molecule microarray binders of probe aLefty2, primary screen, biochemical, biotinylated probe, 635/667 nm fluorescence (AID 1094).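 Note: score merges spot fluorescence near 667 nm with spot signal-to-noise ratio.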 As to conditions: higher = more signal.
In test [8] the test system is Noggin (protein binding on small-molecule microarray). As to the kind of experiment: Noggin binders on small-molecule microarray, primary screen, biochemical, 635/667 nm fluorescence (AID 1095).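 Note: score merges 667 nm feature fluorescence with signal to noise over triplicate slides.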 The settings on record: 635 nm fluorescence, higher = more signal.
Test [9] addresses Neurogenic locus notch homolog protein 3 (Homo sapiens) (UniProt Q9UM47). In words: NOTCH3 binders on small-molecule microarray, primary screen, biochemical, 635/667 nm fluorescence (AID 1096). As to conditions: NOTCH3 binding, 635 nm fluorescence, higher = more signal.
Test [10] is described as follows: small-molecule microarray binders of probe aEGFR, primary screen, biochemical, biotinylated probe, 635/667 nm fluorescence (AID 1097).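 Note: probe is a biotinylated anti-EGFR antibody binding compounds printed on slides; score combines fluorescence near 667 nm and signal to noise of each spot.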 As to conditions: higher = more signal.

The structures appear in SMILES notation. Active and inactive are the calls of the source.

Chain of Neurogenic locus notch homolog protein 3 (Homo sapiens) (Q9UM47 whole entry, looked up): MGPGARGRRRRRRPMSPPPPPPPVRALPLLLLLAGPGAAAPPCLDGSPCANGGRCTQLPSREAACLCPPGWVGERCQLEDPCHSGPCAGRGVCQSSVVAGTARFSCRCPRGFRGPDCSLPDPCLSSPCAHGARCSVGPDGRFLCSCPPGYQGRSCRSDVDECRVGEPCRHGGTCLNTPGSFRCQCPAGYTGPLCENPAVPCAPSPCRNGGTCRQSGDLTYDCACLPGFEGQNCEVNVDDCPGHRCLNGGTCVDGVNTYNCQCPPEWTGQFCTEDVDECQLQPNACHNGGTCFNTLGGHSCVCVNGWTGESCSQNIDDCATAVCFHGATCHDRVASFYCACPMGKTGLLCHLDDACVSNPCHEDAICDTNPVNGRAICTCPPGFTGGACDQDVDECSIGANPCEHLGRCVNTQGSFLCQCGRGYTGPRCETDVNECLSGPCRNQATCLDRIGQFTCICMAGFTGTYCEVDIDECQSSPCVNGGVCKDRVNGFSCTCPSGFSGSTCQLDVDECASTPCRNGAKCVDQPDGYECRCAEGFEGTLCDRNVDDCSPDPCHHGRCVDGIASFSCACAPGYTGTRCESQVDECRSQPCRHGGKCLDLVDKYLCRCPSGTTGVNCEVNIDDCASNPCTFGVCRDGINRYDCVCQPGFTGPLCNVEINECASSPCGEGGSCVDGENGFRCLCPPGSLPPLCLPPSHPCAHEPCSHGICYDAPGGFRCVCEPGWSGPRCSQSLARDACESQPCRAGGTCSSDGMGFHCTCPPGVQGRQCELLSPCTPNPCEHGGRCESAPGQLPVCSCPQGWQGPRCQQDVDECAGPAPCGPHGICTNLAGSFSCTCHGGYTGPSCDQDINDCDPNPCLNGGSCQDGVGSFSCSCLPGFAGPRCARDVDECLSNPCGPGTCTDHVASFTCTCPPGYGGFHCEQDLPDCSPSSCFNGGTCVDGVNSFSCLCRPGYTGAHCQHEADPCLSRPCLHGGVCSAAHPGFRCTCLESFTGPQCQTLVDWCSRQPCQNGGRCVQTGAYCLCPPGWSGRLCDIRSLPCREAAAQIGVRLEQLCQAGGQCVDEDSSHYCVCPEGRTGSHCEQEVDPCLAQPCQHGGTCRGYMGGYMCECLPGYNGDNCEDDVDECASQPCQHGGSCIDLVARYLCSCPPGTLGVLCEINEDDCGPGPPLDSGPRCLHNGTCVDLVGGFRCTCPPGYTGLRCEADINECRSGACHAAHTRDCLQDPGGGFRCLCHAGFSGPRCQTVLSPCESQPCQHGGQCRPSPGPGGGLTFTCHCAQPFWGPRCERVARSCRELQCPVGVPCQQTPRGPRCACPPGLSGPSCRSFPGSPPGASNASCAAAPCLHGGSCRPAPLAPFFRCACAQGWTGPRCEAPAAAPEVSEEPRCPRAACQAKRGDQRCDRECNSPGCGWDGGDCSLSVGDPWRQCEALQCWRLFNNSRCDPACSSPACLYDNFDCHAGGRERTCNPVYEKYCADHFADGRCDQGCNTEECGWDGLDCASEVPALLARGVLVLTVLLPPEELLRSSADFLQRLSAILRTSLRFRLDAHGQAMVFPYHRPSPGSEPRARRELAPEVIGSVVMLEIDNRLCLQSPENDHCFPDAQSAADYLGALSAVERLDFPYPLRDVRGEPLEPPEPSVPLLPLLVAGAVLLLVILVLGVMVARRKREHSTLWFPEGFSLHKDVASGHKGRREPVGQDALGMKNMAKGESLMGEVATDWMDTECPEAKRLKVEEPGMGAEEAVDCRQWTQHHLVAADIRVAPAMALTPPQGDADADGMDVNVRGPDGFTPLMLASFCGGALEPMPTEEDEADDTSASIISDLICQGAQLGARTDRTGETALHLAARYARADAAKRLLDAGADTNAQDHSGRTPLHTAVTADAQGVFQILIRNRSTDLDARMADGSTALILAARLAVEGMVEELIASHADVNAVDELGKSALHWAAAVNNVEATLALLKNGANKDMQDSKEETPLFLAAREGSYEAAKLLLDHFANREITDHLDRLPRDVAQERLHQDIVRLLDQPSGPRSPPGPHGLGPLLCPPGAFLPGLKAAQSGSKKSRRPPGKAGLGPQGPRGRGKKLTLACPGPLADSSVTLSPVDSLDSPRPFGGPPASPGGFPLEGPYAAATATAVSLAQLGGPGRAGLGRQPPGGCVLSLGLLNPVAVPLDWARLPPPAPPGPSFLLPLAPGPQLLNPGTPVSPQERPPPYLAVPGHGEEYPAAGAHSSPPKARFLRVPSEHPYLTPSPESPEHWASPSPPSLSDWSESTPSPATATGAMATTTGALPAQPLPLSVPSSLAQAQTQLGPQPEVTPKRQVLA
Chain of Torsin-1A-interacting protein 2 (Homo sapiens) (Q8NFQ8 whole entry, looked up): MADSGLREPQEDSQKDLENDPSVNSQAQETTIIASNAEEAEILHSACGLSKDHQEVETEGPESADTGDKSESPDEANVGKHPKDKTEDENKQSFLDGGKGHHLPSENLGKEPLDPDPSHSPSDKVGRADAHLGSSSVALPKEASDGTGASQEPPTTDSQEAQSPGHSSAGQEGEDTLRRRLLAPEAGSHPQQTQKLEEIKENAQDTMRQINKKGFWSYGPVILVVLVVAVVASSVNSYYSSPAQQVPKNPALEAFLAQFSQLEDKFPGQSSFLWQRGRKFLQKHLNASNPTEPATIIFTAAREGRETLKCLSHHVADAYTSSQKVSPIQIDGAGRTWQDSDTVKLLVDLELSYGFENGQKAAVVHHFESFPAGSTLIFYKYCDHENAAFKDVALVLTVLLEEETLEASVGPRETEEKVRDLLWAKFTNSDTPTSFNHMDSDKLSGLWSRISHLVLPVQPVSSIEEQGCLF

On to `NCCCCCCNC(=O)[C@@H]1C[C@@H]2C(=O)N[C@@H](CCCCN)C(=O)N2[C@@H]1c1ccc(O)cc1`, for which the composite z-score in test [1] worked out at 1.44; in test [5] it was 2.47; in test [7] it was 0.362; in test [8], 0.367; in test [9], 0.549; in test [10], 0.217. For the same compound, the z-score in test [2] was -0.171 (inactive); in [3], 0.142 (inactive); in test [4] it was -1.38 (inactive); in test [6], 0.445 (inactive).

For `C=C[C@@H](CO)N(Cc1ccc(OC)cc1)S(=O)(=O)c1ccc(Br)cc1`, the composite z-score is -0.043 in test [1]; 0.268 in [5]; 0.0711 in test [7]; -0.193 in test [8]; -0.731 in [9]; -0.0967 in [10]. For the same compound, the z-score in [2] is -3.19 (inactive); in test [3], -6.8 (inactive); in [4], -1.92 (inactive); in test [6], 2.31 (inactive).

On to `CCOC(=O)C[C@H]1[C@H](OC(=O)c2ccc(C(=O)c3ccccc3)cc2)[C@@H](NC(=O)c2ccc3ccccc3n2)c2cc(OCCCO)ccc2N1C(=O)Cc1ccc(OC)cc1`, for which the composite z-score in test [1] is 0.517; in test [5] it was 1.36; in test [7], -0.157; in [8] it was 0.842; in [9], 0.312; in test [10], -0.206. Besides, the z-score in test [2] is 1 (inactive); in test [3], 1.04 (inactive); in [4] it was 0.949 (inactive); in [6], -0.57 (inactive).

As to `O=C1N(Cc2ccccc2)c2ccccc2C[C@]12N=C(c1ccc(OCCCO)cc1)O[C@@H]2c1ccccc1`, the composite z-score in [1] is 1.21; in test [5], 2.42; in [7], 0.102; in test [8] it was 0.885; in test [9], 1.03; in test [10], -0.0549. The z-score was 1.1 (inactive) in test [2], 0.6 (inactive) in test [3], 5.61 (inactive) in test [4] and 0.316 (inactive) in test [6].

Regarding `COc1ccc(CCNC(=O)[C@@]2(c3ccc([N+](=O)[O-])cc3)CC(=O)N(C3CCCCC3)[C@@H]2c2ccc(CO)cc2)cc1`, the composite z-score in [1] is 1.29; in test [5], 2.75; in test [7], 0.157; in [8], -0.23; in test [9] it was 0.627; in test [10], -0.0452. In addition, the z-score was 0.812 (inactive) in test [2], -0.501 (inactive) in test [3], 0.361 (inactive) in test [4] and 1.3 (inactive) in test [6].

For `COc1cc(NN2C(C(O)c3ccco3)C=CC3C(=O)N(C)C(=O)C32)cc(OC)c1OC` (stereo not given), the composite z-score in test [1] was 0.865; in [5], 0.873; in test [7] it was 0.413; in [8], 0.382; in test [9], -0.254; in [10], 0.232. Besides, the z-score in [2] was -0.0402 (inactive); in [3] it was 1.06 (inactive); in [4], 0.462 (inactive); in test [6], -1.87 (inactive).

`CO[C@H]1O[C@H](CO)[C@@H](OC(=O)Nc2ccc3c(c2)OCO3)[C@H](OC(=O)Nc2ccc3c(c2)OCO3)[C@@H]1OC(=O)Nc1ccc2c(c1)OCO2`: the composite z-score is 1.54 in test [1]; 3.44 in [5]; 0.0909 in test [7]; 0.643 in [8]; 1.03 in test [9]; -0.039 in [10]. The z-score was 1.15 (inactive) in [2], 1.37 (inactive) in [3], 5.69 (inactive) in test [4] and 0.508 (inactive) in [6].

Regarding `Cc1ccc(S[C@]2(C(=O)NCCN3CCOCC3)CC(=O)N(Cc3ccccc3Cl)[C@@H]2c2ccc(CO)cc2I)cc1`, the composite z-score in test [1] was 0.443; in test [5], 2.77; in test [7], 0.508; in test [8], -0.064; in [9], -0.364; in [10], -0.455. Moreover, the z-score is -0.841 (inactive) in [2], -3.57 (inactive) in [3], 0.665 (inactive) in test [4] and -0.373 (inactive) in test [6].

Take `C=CCC(OC(C)=O)[C@@H]1[C@@H](N(Cc2cc3ccccc3o2)C(=O)Cc2ccc(F)cc2)c2cc(OCCCO)ccc2N1C(=O)Cc1ccc2ccccc2c1` (stereo not given in full): the composite z-score in test [1] is -0.241; in [5] it was 0.426; in test [7], -0.0736; in [8] it was 0.129; in test [9], -0.413; in [10], -0.185. Further, the z-score was -0.689 (inactive) in test [2], -0.761 (inactive) in test [3], -0.36 (inactive) in [4] and -1.16 (inactive) in test [6].

With `CCOC(=O)C[C@H]1[C@H](OC(=O)c2ccccc2-c2ccccc2)[C@@H](NC(=O)c2ccc3ccccc3c2)c2cc(OCCCO)ccc2N1C(=O)c1ccccc1`, the composite z-score was 0.633 in test [1]; 0.683 in test [5]; -0.0916 in test [7]; 0.554 in test [8]; 0.564 in test [9]; 0.342 in test [10]. The z-score in test [2] was 0.393 (inactive); in test [3], 0.379 (inactive); in [4] it was 1.98 (inactive); in [6] it was 0.356 (inactive).

Turning to `CN(C)CCCCCCNC(=O)[C@@H]1C[C@@H]2C(=O)N3CCC[C@H]3C(=O)N2[C@@H]1c1cccc(OCCO)c1`, the composite z-score was 1.54 in test [1]; 1.66 in [5]; -0.0664 in test [7]; 1.54 in test [8]; 1.06 in test [9]; 0.193 in test [10]. Further, the z-score in test [2] is 0.108 (inactive); in test [3], -0.177 (inactive); in test [4], 1.04 (inactive); in test [6] it was -0.395 (inactive).

For `C=C[C@@H](OC)[C@H](OC(=O)Nc1ccc(OC)cc1)c1ccc(O)c(F)c1`, the composite z-score is 0.882 in test [1]; 1.16 in test [5]; -0.183 in test [7]; 0.638 in test [8]; 0.0981 in [9]; -0.199 in test [10]. In addition, the z-score in test [2] was -1.48 (inactive); in test [3] it was -4.59 (inactive); in test [4], 0.144 (inactive); in [6], 1.19 (inactive).

Turning to `O=C1OCCC=C[C@H]2OC34C=CCN(c5ccc6ccccc6c5)C(=O)[C@H]3N(CCCO)C(=O)[C@@H]4C12` (stereo not given in full), the composite z-score in test [1] is -1.63; in test [5], -0.939; in test [7], -0.222; in [8] it was -2.16; in test [9], -1.19; in [10], -0.295. Further, the z-score in test [2] was 0.312 (inactive); in test [3], -0.951 (inactive); in test [4], 0.345 (inactive); in test [6], 0.843 (inactive).

In the case of `NCCCCCNC(=O)[C@H]1C[C@H]2C(=O)N3CCC[C@H]3C(=O)N2[C@H]1c1cccc(OCCO)c1`, the composite z-score was 1.56 in [1]; 3.15 in test [5]; 0.767 in test [7]; -0.321 in test [8]; 0.0389 in test [9]; 0.102 in test [10]. For the same compound, the z-score in test [2] is 0.372 (inactive); in [3], -1.53 (inactive); in test [4], 0.674 (inactive); in test [6], 0.0425 (inactive).
